Experimental data published in PubChem BioAssay.
A number with no mark means an inactive call. For some of these results: Results with a measured potency or affinity are listed apart. Activity calls are given as the source filed them. Unless noted, the rule behind the calls is not given here.

Assays:
[1] = antimalarial activity against Dd2 strain (AID 2302;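 active = growth inhibition above 50% at the single 2 µM test dose, taken to imply half-maximal potency below 2 µM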;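 note: 0% = DMSO untreated growth and 100% = chloroquine plus artemisinin killed control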); details: P. falciparum Dd2 in RBCs, LDH growth readout, 72 h; at 2 µM; hits give high values
[2] = human hepatoma cell viability loss – ATP luminescence, cytotoxicity control for P. falciparum antimalarial project, primary screen (AID 2303;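 active = inhibition above 50%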;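 note: 0% = DMSO wells and 100% = digitonin-killed cells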); details: HepG2 viability, 24-48 h, at 10 µM, hits give high values
[3] = target: L-lactate dehydrogenase (Plasmodium falciparum (isolate CDC / Honduras)) (UniProt Q27743); experiment: PfLDH activity inhibition – cell lysate, 3D7 strain, counter-screen for P. falciparum growth inhibition project (AID 2304);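 note: 0% = vehicle and 100% = reference inhibitor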; details: P. falciparum 3D7 crude extract, LDH APAD/NBT absorbance; at 2 µM; hits give high values
L-lactate dehydrogenase (Plasmodium falciparum (isolate CDC / Honduras)), sequence (Q27743 whole entry, looked up): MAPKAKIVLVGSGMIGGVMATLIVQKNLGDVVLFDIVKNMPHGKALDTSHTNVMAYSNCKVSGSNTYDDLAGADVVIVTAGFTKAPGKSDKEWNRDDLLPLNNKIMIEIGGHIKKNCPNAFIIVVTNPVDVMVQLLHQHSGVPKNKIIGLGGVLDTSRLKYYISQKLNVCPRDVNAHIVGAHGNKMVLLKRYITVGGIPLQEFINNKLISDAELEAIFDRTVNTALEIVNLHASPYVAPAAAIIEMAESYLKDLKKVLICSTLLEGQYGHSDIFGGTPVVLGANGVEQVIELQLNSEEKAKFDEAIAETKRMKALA

[4] = inhibition of 3D7 malaria parasite growth – strain 3D7 (AID 2306);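 note: 0% = DMSO wells and 100% = chloroquine plus artemisinin control wells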; details: P. falciparum 3D7 erythrocytic growth, LDH absorbance, 72 h; at 2 µM; hits give high values
[5] = target: Calcium-dependent protein kinase 1 (Plasmodium falciparum (isolate 3D7)) (UniProt P62344); experiment: PfCDPK1 kinase inhibitors, biochemical, TCAMS library (AID 1159585; cut-off not given, nearly all actives have IC50 up to about 0.98 µM;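 note: inhibitors leave more ATP so luminescence rises with inhibition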); details: recombinant PfCDPK1, Kinase-Glo ATP depletion luminescence
Calcium-dependent protein kinase 1 (Plasmodium falciparum (isolate 3D7)), sequence (P62344 whole entry, looked up): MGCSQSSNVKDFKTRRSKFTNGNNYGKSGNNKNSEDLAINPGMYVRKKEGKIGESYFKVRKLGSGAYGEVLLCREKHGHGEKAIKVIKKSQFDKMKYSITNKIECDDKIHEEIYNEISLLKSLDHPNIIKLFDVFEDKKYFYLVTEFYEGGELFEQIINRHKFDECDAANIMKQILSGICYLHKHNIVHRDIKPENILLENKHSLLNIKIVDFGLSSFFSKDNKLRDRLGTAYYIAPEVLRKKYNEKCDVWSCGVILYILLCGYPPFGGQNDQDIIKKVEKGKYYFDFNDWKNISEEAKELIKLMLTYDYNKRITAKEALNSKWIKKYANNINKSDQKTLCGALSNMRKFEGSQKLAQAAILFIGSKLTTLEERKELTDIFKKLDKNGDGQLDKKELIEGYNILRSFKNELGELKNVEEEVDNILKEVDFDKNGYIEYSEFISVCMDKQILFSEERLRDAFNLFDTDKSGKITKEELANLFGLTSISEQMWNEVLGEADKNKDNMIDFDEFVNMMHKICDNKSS

[6] = target: Plasmodium falciparum protein kinase 6 (PK6, PF3D7_1337100) (UniProt Q8IDW1); experiment: PfPK6 kinase inhibitors, biochemical, TCAMS library (AID 1159586); details: recombinant PfPK6, Kinase-Glo ATP depletion luminescence
Plasmodium falciparum protein kinase 6 (PK6, PF3D7_1337100), sequence (Q8IDW1 1-305): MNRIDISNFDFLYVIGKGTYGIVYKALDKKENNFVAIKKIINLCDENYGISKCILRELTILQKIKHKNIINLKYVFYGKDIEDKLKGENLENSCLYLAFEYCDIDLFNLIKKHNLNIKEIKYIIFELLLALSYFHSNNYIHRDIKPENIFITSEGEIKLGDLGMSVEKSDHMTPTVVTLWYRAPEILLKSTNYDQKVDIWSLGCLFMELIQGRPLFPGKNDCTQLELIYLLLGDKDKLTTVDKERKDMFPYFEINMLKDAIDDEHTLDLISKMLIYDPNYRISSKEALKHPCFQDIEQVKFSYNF

[7] = target: Protein kinase 7 (PK7), Plasmodium falciparum 3D7 (PF3D7_0213400) (UniProt Q7YTF7); experiment: inhibition of Plasmodium PK7 catalytic activity – biochemical, TCAMS antimalarial set, Kinase-Glo luminescence (AID 1159587); details: recombinant PfPK7, Kinase-Glo ATP depletion luminescence
Protein kinase 7 (PK7), Plasmodium falciparum 3D7 (PF3D7_0213400), sequence (Q7YTF7 1-343): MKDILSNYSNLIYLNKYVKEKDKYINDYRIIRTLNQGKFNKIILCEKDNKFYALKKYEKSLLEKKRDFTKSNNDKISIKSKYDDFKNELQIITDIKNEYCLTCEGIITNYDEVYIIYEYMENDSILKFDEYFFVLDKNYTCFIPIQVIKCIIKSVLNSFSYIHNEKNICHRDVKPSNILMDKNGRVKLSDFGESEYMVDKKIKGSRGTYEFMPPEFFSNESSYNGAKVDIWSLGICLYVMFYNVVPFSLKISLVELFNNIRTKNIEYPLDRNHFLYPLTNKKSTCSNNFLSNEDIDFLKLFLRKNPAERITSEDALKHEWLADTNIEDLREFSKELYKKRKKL

[8] = target: Calcium-dependent protein kinase 4 (Plasmodium falciparum (isolate 3D7)) (UniProt Q8IBS5); experiment: PfCDPK4 kinase inhibitors, biochemical, TCAMS library (AID 1159588; cut-off not given, nearly all actives have IC50 up to about 0.91 µM); details: recombinant PfCDPK4, Kinase-Glo ATP depletion luminescence
Calcium-dependent protein kinase 4 (Plasmodium falciparum (isolate 3D7)), sequence (Q8IBS5 whole entry, looked up): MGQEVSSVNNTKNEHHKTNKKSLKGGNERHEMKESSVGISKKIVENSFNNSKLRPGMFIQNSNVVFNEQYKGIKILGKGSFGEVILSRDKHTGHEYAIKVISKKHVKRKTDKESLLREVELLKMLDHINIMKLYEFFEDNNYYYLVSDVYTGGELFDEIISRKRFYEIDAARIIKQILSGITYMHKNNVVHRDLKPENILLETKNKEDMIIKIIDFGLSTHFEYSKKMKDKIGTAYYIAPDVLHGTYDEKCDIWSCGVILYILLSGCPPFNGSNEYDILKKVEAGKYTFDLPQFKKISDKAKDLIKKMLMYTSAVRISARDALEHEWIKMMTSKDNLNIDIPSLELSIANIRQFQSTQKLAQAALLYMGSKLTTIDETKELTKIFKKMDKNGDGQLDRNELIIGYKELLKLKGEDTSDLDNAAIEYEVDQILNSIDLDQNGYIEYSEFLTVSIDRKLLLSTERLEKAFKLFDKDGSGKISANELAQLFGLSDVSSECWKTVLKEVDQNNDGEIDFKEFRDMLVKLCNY

| SMILES | growth inhibition [1] | inhibition [2] | inhibition [3] | growth inhibition [4] | outcome [5] | outcome [6] | outcome [7] | outcome [8] |
| --- | --- | --- | --- | --- | --- | --- | --- | --- |
| CO/N=C(\C)c1ccc2c(c1)CCN(CCC1CCC(NC(=O)/C=C/c3ccc(F)cc3)CC1)CC2 (stereo not given) | 15% | 45% | 1% | 95% (active) | inactive | inactive | inactive | inactive |
| COc1cc2nc(NCCc3ccccc3)nc(NCc3nccs3)c2cc1OC | 93% (active) | 1% | 0% | 99% (active) | inactive | inactive | inactive | inactive |
| COc1ccc(S(=O)(=O)NC2CCN(c3cc(C)nc(Nc4cccc(C#N)c4)n3)CC2)cc1 | 55% (active) | 9% | -4% | 88% (active) | inactive | inactive | inactive | inactive |
| Fc1ccc(-c2csc3ncnc(Cl)c23)cc1 | 95% (active) | 3% | -1% | 94% (active) | inactive | inactive | inactive | inactive |
| CCCCN(CCCC)C(=N)c1cccc2c1CCCC2 | 9% | 11% | -2% | 95% (active) | inactive | inactive | inactive | inactive |
| O=C(Nc1ccc(-c2nc3ccccc3[nH]2)cc1)c1ccc(Cl)c([N+](=O)[O-])c1 | 4% | 6% | 1% | 99% (active) | inactive | inactive | inactive | inactive |
| CC1(C)N=C(N)N=C(N)N1OCc1cc2ccccc2cc1CON1C(N)=NC(N)=NC1(C)C | 51% (active) | 0% | -5% | 92% (active) | inactive | inactive | inactive | inactive |
| CO/C(=C\C=C\c1cc2cc(Cl)c(Cl)cc2[nH]1)C(=O)NC1CCN(CCOc2ccccc2)CC1 | 94% (active) | 35% | -3% | 101% (active) | inactive | inactive | inactive | inactive |
| CN(Cc1cccc(O)c1)C1CCN(c2cc(NC(=O)c3ccc(F)cc3)ccn2)C1 (stereo not given) | 6% | 5% | 5% | 91% (active) | inactive | inactive | inactive | inactive |
| Nc1c2c(nc3ccc(NC(=O)c4ccccc4)cc13)CCCC2 | 8% | 0% | -8% | 99% (active) | inactive | inactive | inactive | inactive |
| Clc1ccc(CNc2nc(NCCc3cnc[nH]3)nc(Nc3ccc4c(c3)OCO4)n2)cc1 | 6% | 8% | -2% | 84% (active) | inactive | inactive | inactive | inactive |
| CCCN1CCN(CCCCNc2c3ccccc3nc3ccccc23)CC1 | 0% | 34% | -8% | 100% (active) | inactive | inactive | inactive | inactive |
| CC(C)n1ncc2c(C(=O)N3CCCCCC3)cc(-c3ccccc3)nc21 | 42% | -12% | 2% | 97% (active) | inactive | inactive | inactive | inactive |
| COc1ccc(C(=O)C2CCN(CCCCNC(=O)c3ccc(NC(=O)c4ccc(Cl)cc4)cc3)CC2)c(OC)c1 | 13% | 47% | 4% | 98% (active) | inactive | inactive | inactive | inactive |
| Clc1ccccc1CN1CCC(NCc2cccc(-n3ccnc3)c2)CC1 | 43% | 6% | -3% | 101% (active) | inactive | inactive | inactive | inactive |
| NC(N)=NN=Cc1ccc2c(ccc3ccccc32)c1 | 68% (active) | 9% | 6% | 100% (active) | inactive | inactive | inactive | inactive |
| CC(=O)Nc1nc(C(=O)Nc2ccc(-c3ccc(-c4nc5ccccc5[nH]4)cc3)cc2)cs1 | 53% (active) | 38% | -5% | 100% (active) | inactive | inactive | inactive | inactive |
| COc1ccc2nccc([C@@H](O)CN3CCC(NC(=O)Cn4nc(-c5ccc(C(F)(F)F)cc5)ccc4=O)CC3)c2c1 | 90% (active) | 12% | -3% | 100% (active) | inactive | inactive | inactive | inactive |
| Cc1cc(NC2CCN(CC3CCCCC3)C2)nc(Nc2ccc(Br)cc2)n1 (stereo not given) | 83% (active) | 22% | -1% | 101% (active) | inactive | inactive | inactive | inactive |
| O=S1(=O)C=C(c2ccccc2)CC1 | 44% | 57% (active) | -1% | 97% (active) | inactive | inactive | inactive | inactive |
